Experimental findings from PubChem BioAssay (NCI) are described below.

The panel holds about 83,000 compounds, 20% with a hit somewhere; the sample as a whole holds those more often.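 Single-concentration screen, 48 h exposure, 96-well plates. Endpoint: percent growth. Below 10 = active.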 Values without a mark were called inactive. Calls of active or inactive are those of the source.

Common to all, as to test: NCI-60 one-dose screen, 48 h (100 = growth as untreated, 0 = no growth, -100 = all killed)
What all share (details): 10 µM unless noted

For assay [1], the system named is T-47D breast.
In assay [2] the test system is BT-549 breast.
Assay [3] relates to MDA-MB-435 melanoma.
Assay [4] concerns SW-620 colon.
In assay [5] the test system is MCF7 breast.
In assay [6] the test system is HCT-116 colon.
In assay [7] the test system is HCC-2998 colon.
The test system of assay [8] is KM12 colon.

In the case of `CCOC(=O)c1c(-c2ccc(Cl)cc2)c(C#N)c(=O)n(-c2ccccc2CC)c1N`, the growth was 84.1% in assay [1]; 123% in assay [2]; 106% in assay [3]; 99.9% in assay [4]; 90.7% in assay [5]; 91.3% in assay [6]. Besides, the growth in assay [7] is 66.4%; in assay [8], 79.1%.
In the case of `O=C1/C(=C\c2c[nH]c3ccccc23)c2ccccc2N1c1c(Cl)cccc1Cl`, the growth in assay [1] is 1.28% (active); in assay [2], -22.1% (active); in assay [3], -21.6% (active); in assay [4], 5.11% (active); in assay [5] it was 0.197% (active); in assay [6] it was -100% (active). Moreover, the growth in assay [7] was -91.9% (active); in assay [8] it was -82.3% (active).
On to `CCOC(=O)c1csc(NC(=O)COc2cccc(/C=C3\Oc4cc(OC)ccc4C3=O)c2)n1`, for which the growth in assay [1] is 68.9%; in assay [2], 84.7%; in assay [3], 90.5%; in assay [4] it was 108%; in assay [5], 81.1%; in assay [6] it was 90.7%. The growth in assay [8] was 83.9%.
Take `COc1ccc2c(c1)[nH]c(=O)c1c3cccnc3cn21`: the growth was 60.2% in assay [1]; 45.6% in assay [2]; -6.86% (active) in assay [3]; 20% in assay [4]; 15.2% in assay [6]; 21.5% in assay [7]. In assay [8], the growth was 14.5%.
Consider `O=Cc1ccc(O)c2ncccc12`, for which the growth in assay [1] was 22.8%; in assay [2] it was -1.72% (active); in assay [3], 60.3%; in assay [4] it was 21.5%; in assay [6], -7.5% (active); in assay [7] it was 86.6%.
On to `O=C1Nc2ccccc2/C1=C/c1cn(C(=O)c2c(Cl)cccc2Cl)c2ccccc12`, for which the growth in assay [1] is 47.7%; in assay [2] it was 51.7%; in assay [3], 85.7%; in assay [4] it was 45.5%; in assay [5] it was 22.9%; in assay [6], 26.1%. Besides, the growth in assay [8] is 54.8%.
`CCCCCCCCCCCC(c1ccccc1)[N+](C)(C)C` (configuration not stated): the growth in assay [1] is 2.28% (active); in assay [2] it was -36.3% (active); in assay [3], 8.21% (active); in assay [4], 41.9%; in assay [5], 16.1%; in assay [6], 9.83% (active). In addition, in assay [8], the growth is -20.7% (active).
`CS(=O)c1cccc(-c2ccc3nc(N)n(-c4ccc(C(F)(F)F)cc4)c(=O)c3c2)c1` (configuration not stated): the growth in assay [1] is 77.1%; in assay [2], 99.4%; in assay [3], 105%; in assay [4], 103%; in assay [6], 100%; in assay [7] it was 106%. In addition, in assay [8], the growth was 98.5%.
Consider `Cc1ccc(-c2cc(-c3ccccc3C)[nH]c(=O)c2C#N)s1`, for which the growth in assay [1] was 86.5%; in assay [2], 79.4%; in assay [3], 94.9%; in assay [4], 95.6%; in assay [6], 91.8%; in assay [7] it was 111%. In addition, in assay [8], the growth was 95.3%.
With `COc1ccc2c(c1)C(=O)/C(=C/c1cccc(OCC(=O)Nc3nc(C)c(C)s3)c1)O2`, the growth is -6.43% (active) in assay [1]; -81.9% (active) in assay [2]; 15.3% in assay [3]; -76.9% (active) in assay [4]; 40.5% in assay [5]; -96.5% (active) in assay [6]. The growth in assay [8] was 9.4% (active).
`COc1ccc(-c2nc(SC(C)C)nc(NNC(N)=S)c2C#N)cc1`: the growth is 51.6% in assay [1]; 77.2% in assay [2]; -46.4% (active) in assay [3]; 22.2% in assay [4]; 75.1% in assay [6]; 63.7% in assay [7]. Also, the growth in assay [8] was 39.2%.
As to `O=C(NCCCNc1cc(-c2cn(-c3ccccc3)nc2-c2cccc(O)c2)ccn1)c1ccccc1`, the growth in assay [1] was -13.8% (active); in assay [2], 10.3%; in assay [3] it was -10.5% (active); in assay [4] it was -32.4% (active); in assay [6], 24.8%; in assay [7], -26.1% (active). In addition, in assay [8], the growth was 20.2%.
As to `COc1ccc(C(=NN=C(N)N)c2ccc(OC)cc2)cc1`, the growth in assay [1] is 8.87% (active); in assay [2], 30.6%; in assay [3], -35.2% (active); in assay [4] it was 25.3%; in assay [5], 5.47% (active); in assay [6], 21.5%. In assay [8], the growth is 21.2%.
For the molecule `CCn1c(C)nc2cc(C(N)=O)ccc21`, the growth in assay [1] was 113%; in assay [2], 111%; in assay [3], 131%; in assay [4], 100%; in assay [6], 94.6%; in assay [7] it was 96.9%. The growth in assay [8] is 107%.
Take `O=c1ccn2nc3ccccc3c2[nH]1`: the growth in assay [1] was 95%; in assay [2], 98.2%; in assay [3] it was 118%; in assay [4], 114%; in assay [5], 107%; in assay [6] it was 103%. In addition, in assay [8], the growth is 112%.
In the case of `NC[C@H](O)c1ccc(O)c(O)c1`, the growth is 110% in assay [1]; 88.7% in assay [2]; 109% in assay [3]; 105% in assay [4]; 95.6% in assay [6]; 102% in assay [7]. In addition, in assay [8], the growth was 103%.
Regarding `O=C1c2cccc(NCCN=Cc3cc([N+](=O)[O-])ccc3O)c2C(=O)c2c(NCCN=Cc3cc([N+](=O)[O-])ccc3O)cccc21`, the growth was 75.8% in assay [1]; 107% in assay [2]; 99.3% in assay [3]; 29.8% in assay [4]; 20.8% in assay [5]; 33.3% in assay [6]. The growth in assay [8] is 46.8%.
Turning to `CCN(CC)c1ccc(C(=O)c2ccc(N(CC)CC)cc2)cc1`, the growth in assay [1] was 20.1%; in assay [2], 4.9% (active); in assay [3] it was 0.459% (active); in assay [4], 26.4%; in assay [5], 13.5%; in assay [6] it was 10.2%. Further, in assay [8], the growth was 25.1%.
